We go through 89 molecules from the supplement of paper PMC4723716.

Molecules are shown by their SMILES. The full ranking holds about 3,600 compounds; the median of “viability index relative to DMSO control” is about 0.81, and the lowest 2% start at about 0.13. The entries come from a sample that favours the lowest values as a whole.
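Further: Saponin-lysis sexual stage assay in serum-free medium: MitoTracker Red CMXRos staining plus saponin, high-content imaging, particle count per well divided by plate mean of DMSO wells.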

In the assay the test system is Plasmodium falciparum NF54 stage V gametocytes. The assay can be described thus: viability index relative to DMSO control (fraction); higher = less gametocyte killing. To be noted: 1.25 µM, incubation time: 72 h.
Turning to `CN(C)CCN1CCN(c2ccnc3cc4ccccc4cc23)CC1`, the viability index was 0.84.
As for `CC(=O)N(C1=C(N2CCOCC2)C(=O)c2ccccc2C1=O)c1ccc(C(C)C)c(C)c1`, the viability index is 0.509.
In turn, `Cc1cc(Nc2ccc(O)cc2)nc2cccc(O)c12` came in with a viability index of 0.735.
`CC(NCCCN(C)C)c1cc(C(C)(C)C)cc2c1CCC2(C)C` (centres undefined) came in with a viability index of 0.283.
Take `O=[N+]([O-])c1cc([N+](=O)[O-])c2cccnc2c1Nc1cccc2cccnc12`: the viability index amounted to 0.209.
For `S=C(NN=Cc1ccccn1)NC1CC2C=CC1C2` (centres undefined), the viability index turned out to be 0.0456.
As to `O=[N+]([O-])c1ccc2nc(NC3CCCCC3)c(NC3CCCCC3)nc2c1`, the viability index worked out at 0.86.
`COc1ccccc1NC1=CC(=NS(=O)(=O)c2ccccc2)c2ccccc2C1=O` had a viability index of 0.247.
Molecule `CC1CCN(C(=O)C(C)N(c2ccccc2)S(C)(=O)=O)CC1` (centres undefined) registered a viability index of 0.917.
As for `NC12CC3CC(C1)CC(SSC14CC5CC(CC(N)(C5)C1)C4)(C3)C2`, the viability index came out at 0.11.
`O=C(Nc1ccc(-c2nnc(-c3ccc(NC(=O)c4ccccc4[N+](=O)[O-])cc3)o2)cc1)c1ccccc1[N+](=O)[O-]` had a viability index of 0.756.
`Cc1ccc2ccc3ccc(C)nc3c2n1` showed a viability index of 0.0302.
In turn, `CC(=O)N(C1=C(N(C)C)C(=O)c2ccccc2C1=O)c1ccc(F)c(F)c1` had a viability index of 0.0288.
Molecule `Nc1ccc(C(=O)Nc2ccc(-c3nc4ccccc4o3)cc2)cc1` displayed a viability index of 0.703.
The result for `Cc1oc2c(c1C(=O)NC1CCS(=O)(=O)C1)C(=O)c1ccccc1C2=O` (centres undefined) reads 0.0502; that for `O=C(c1ccc([N+](=O)[O-])cc1)c1ccc(Cl)c(Cl)c1`, 0.574; that for `Cc1oc2c(c1C(=O)NCC1CCCO1)C(=O)c1ccccc1C2=O` (centres undefined), 0.195.
Regarding `CN(C)CCCNc1cc(-c2ccccc2)nc2ccccc12`, the viability index turned out to be 0.913.
Then `COc1ccccc1/C=C/CN1CCN(c2ccccn2)CC1`, with 1.15; and `CC(C)c1ccc2c(c1)c1c3c([n+](C)ccn32)CCC1`, with 1.22.
Turning to `COc1ccc(C=NNc2cc(C)nc3ccccc23)cc1`, the viability index worked out at 0.946.
As to `C1=C(c2ccccc2)CCN(c2ncnc3c2nc2n3CCCCC2)C1`, the viability index amounted to 0.916.
As for `O=C(Nc1ccc(O)cc1)c1cccc(S(=O)(=O)N2CCCCC2)c1`, the viability index was 1.03.
`COc1ccc(C2c3[nH]c4ccccc4c3C[C@H]3C(=O)N(CCC(C)C)CC(=O)N23)cc1` (some centres undefined) registered a viability index of 0.803.
For `CCCOC(=O)C1=C(C)NC2=C(C(=O)CC(c3ccc(OC)c(OC)c3)C2)C1c1cccc(Br)c1` (centres undefined), the viability index came out at 0.83.
Regarding `O=[N+]([O-])c1ccc(N2CCCN(C(=S)Nc3ccc(F)cc3Br)CC2)nc1`, the viability index was 0.261.
The molecule `O=C(CNCCc1ccccc1)NC(c1ccccc1)c1ccccc1` had a viability index of 0.761.
Molecule `Cc1cc(Nc2cccc(Cl)c2)nc2ccc(NC(=O)c3cccnc3)cc12` yielded a viability index of 0.912.
On to `COc1ccc(S(=O)(=O)N=C2C=C(Nc3ccccc3OC)C(=O)c3ccccc32)cc1`, for which the viability index was determined as 0.0579.
On to `Cc1oc2c(c1C(=O)NCc1cccnc1)C(=O)c1ccccc1C2=O`, for which the viability index was 0.231.
Then `N#Cc1c(-c2ccccc2)cc(N2CCN(C3CCCCC3)CC2)n2c1nc1ccccc12`, with 0.822; and `CC(C)(C)CC(C)(C)c1ccc(O)c(CN2CCN(CCC#N)CC2)c1`, with 0.735; and `N=C1NC(=O)C(=CC=Cc2ccc([N+](=O)[O-])o2)S1`, with 0.0408.
Regarding `O=C(C=Cc1ccccc1)Nc1ccc(-c2nc3cc(NC(=O)C=Cc4ccccc4)ccc3[nH]2)cc1`, the viability index turned out to be 0.11.
For `COc1ccc(Nc2nc(N3CCCC3)c3ccccc3n2)cc1`, the viability index came out at 0.74.
`CC(=O)N(C1=C(N(C)C)C(=O)c2ccccc2C1=O)c1ccc(F)cc1`: the viability index amounted to 0.0453.
`CCOC(=O)c1oc2cc(O)c(CC)cc2c(=O)c1-c1ccc2c(c1)OCO2` returned a viability index of 1.09.
With `O=C1CN(C(=O)CCC2CCCC2)C(c2ccc(F)cc2)c2cc(Cl)ccc2N1` (centres undefined), the viability index worked out at 0.751.
The result for `CC1CCN(c2nncc3ccccc23)CC1` reads 0.777; that for `CCOC(=O)C1=C(C)N=c2sc(=Cc3cccc(OCc4cccc5ccccc45)c3)c(=O)n2C1c1ccc(OC)cc1OC` (centres undefined), 0.924; that for `O=C(Nc1nc(-c2ccccn2)cs1)c1ccc(Oc2ccc(C(=O)Nc3nc(-c4ccccn4)cs3)cc2)cc1`, 0.00826.
`Cn1c(SCc2cccc([N+](=O)[O-])c2)nc2c(c1=O)SCC2`: the viability index came out at 0.818.
With `CC(=O)N(C1=C(N2CCOCC2)C(=O)c2ccccc2C1=O)c1ccc(F)c(F)c1`, the viability index amounted to 0.0694.
With `CC1=C(C(=O)OC2CCCCC2)C(c2ccc(F)c(F)c2)C2=C(CCCC2=O)N1` (centres undefined), the viability index was 0.855.
In the case of `COc1cc(C=C(C#N)c2nc3ccccc3[nH]2)ccc1OCc1ccccc1Cl`, the viability index was 0.678.
In the case of `COc1ccc(Cl)cc1NC(=O)C1c2ccccc2C(=O)N(CC(C)C)C1c1cccs1` (centres undefined), the viability index was 0.426.
Then `CC(=O)N(C1=C(N(C)C)C(=O)c2ccccc2C1=O)c1ccc(Cl)c(Cl)c1`, with 0.257; and `C=CCN1C(=O)C(=C2Sc3ccc(OC)cc3N2C)SC1=Nc1ccccc1-c1ccccc1`, with 0.448.
Then `CCCn1c(=N)c(C(=O)NC2CCCCC2)cc2c(=O)n3cccc(C)c3nc21`, with 1.15.
With `CCN1CCC(NC2CCCc3c2[nH]c2ccc([N+](=O)[O-])cc32)CC1` (centres undefined), the viability index was 1.07.
`CC(=NNC(N)=S)C(C)=NNC(N)=S` yielded a viability index of 0.27.
On to `CCCNC1=C(N(C(C)=O)c2ccc(C)cc2)C(=O)c2ccccc2C1=O`, for which the viability index came out at 0.0531.
The result for `CCC(C)(C)c1ccc(Oc2ccc(NC(=O)c3ccc([N+](=O)[O-])o3)cc2)cc1` reads 0.362; that for `COc1cccc(C(=O)NC(c2ccc(Cl)cc2)c2cc(Cl)c3cccnc3c2O)c1` (centres undefined), 0.523.
In turn, `COc1cnc(-c2ccccn2)nc1NC(C)C` registered a viability index of 0.0307.
`COc1ccc(CNC2CCN(c3cccc(NC(=O)C4CC4)c3)CC2)cc1` gave a viability index of 1.12.
`Cc1cc(C)nc(Nc2nc(C)c3cc(C)c(C)cc3n2)n1` yielded a viability index of 0.196.
The result for `CNC(=O)c1nn(C)c2c1CC(NCC1CCCCC1)CC2` (centres undefined) reads 0.702; that for `Cc1cc(N2CCC(C)CC2)nc2ccc(NC(=O)c3ccc([N+](=O)[O-])o3)cc12`, 0.12; that for `Cc1oc2c(c1C(=O)N1CCC(C)CC1)C(=O)c1ccccc1C2=O`, 0.587.
As for `O=C(CC1OC(=O)c2ccccc21)c1ccc(Cl)cc1` (centres undefined), the viability index amounted to 0.496.
The result for `COc1ccc(S(=O)(=O)N=C2C=C(Nc3ccccc3)C(=O)c3ccccc32)cc1` reads 0.232.
For `CC(=NNC(=O)c1ccc(C)cc1)c1ccccn1`, the viability index came out at 0.294.
Then `CCCn1nc(Oc2nc(NCC)cc(OC)n2)ccc1=O`, with 0.859.
For `CCOc1ccc(C=C(C#N)c2nc3ccccc3[nH]2)cc1OC`, the viability index stood at 0.837.
Turning to `CCOC(=O)c1cnc2c(OC)cccc2c1Nc1ccc(C(C)=O)cc1`, the viability index stood at 1.27.
Take `CCCOC(=O)C1=C(C)NC2=C(C(=O)CC(c3ccc(OC)c(OC)c3)C2)C1c1ccc([N+](=O)[O-])cc1` (centres undefined): the viability index came to 0.514.
In the case of `O=S(=O)(c1ccc(Cl)cc1)N1CCN(C(=S)NCc2ccco2)CC1`, the viability index was 0.959.
Molecule `O=C(Nc1ccc(F)c(F)c1)c1ccccc1[N+](=O)[O-]` registered a viability index of 1.03.
On to `Oc1ccc(-c2cncnc2)cc1CNC1CCN(Cc2ccccc2)CC1`, for which the viability index is 1.
The result for `COc1cc(OC)c(NC(=O)C2c3ccccc3C(=O)N(CC(C)C)C2c2cccs2)cc1Cl` (centres undefined) reads 0.0683; that for `CCCCOc1ccc(N(C(C)=O)C2=C(N3CCCCC3)C(=O)c3ccccc3C2=O)cc1`, 0.301.
`Cc1ccc(OCCCCN2CCOCC2)c([N+](=O)[O-])c1` registered a viability index of 0.798.
Consider `COc1ccc(-c2nc(NC(=O)CS(=O)(=O)c3ccccc3)sc2C)cc1`, for which the viability index was 1.02.
`CC(=O)NC1=NN(C(C)=O)C(c2ccc(Br)cc2)S1` (centres undefined) showed a viability index of 0.944.
Regarding `Fc1ccc(CSc2nc3cccnc3[nH]2)cc1`, the viability index was determined as 1.24.
Molecule `CCC(=O)NCc1nnc(SCc2cccc(C(F)(F)F)c2)n1-c1cccc(OC)c1` returned a viability index of 0.865.
`CCOC(=O)c1ccc(N(C(=O)Cc2c[nH]c3ccccc23)C(C(=O)NC2CCCCC2)c2cccnc2)cc1` (centres undefined) yielded a viability index of 0.513.
`O=C(Nc1ccc(-c2nc3ccccc3[nH]2)cc1)c1ccc(Cl)c(Cl)c1` registered a viability index of 1.03.
Molecule `CN(C)CCNc1cc(-c2ccccc2)nc2ccccc12` showed a viability index of 0.909.
In the case of `c1ccc2c(c1)[nH]c1c(NCCN3CCCCC3)ncnc12`, the viability index turned out to be 1.09.
The result for `CCOC(=O)C1=C(C)NC2=C(C(=O)C(C(=O)OCC)C(c3ccc(OC)cc3)C2)C1c1ccc(OC)c(OC)c1` (centres undefined) reads 0.683; that for `COc1cc2c(-c3cc(Br)ccc3O)nc3c(c(Cc4ccccc4)nn3-c3ccccc3)c2cc1OC`, 0.595; that for `CC(NCCN1CCNCC1)c1cc(C(C)(C)C)cc2c1CCC2(C)C` (centres undefined), 0.104.
`NC1=NC(c2ccccc2)N(c2ccccc2)C(N)=N1` (centres undefined): the viability index was found to be 1.12.
The result for `COc1cc(C(c2c(C)n(C)n(-c3ccccc3)c2=O)c2c(C)n(C)n(-c3ccccc3)c2=O)cc(Cl)c1OCc1ccccc1` reads 0.699.
`CCOc1ccc(CCN2C(=S)N(c3cccc(C(F)(F)F)c3)C(=O)C2CC(=O)Nc2ccc(C(=O)OC)cc2)cc1OCC` (centres undefined) displayed a viability index of 0.582.
`Cc1cc(C)n(-c2ccc(NC(=O)C3CCN(Cc4cc(C)c(C)o4)CC3)cc2)n1`: the viability index was 0.926.
`CSc1ccc(C=CC(=O)NC(=O)c2ccccc2O)cc1` returned a viability index of 0.661.
